From PubChem BioAssay AID1851 (National Center for Advancing Translational Sciences (NCATS), 2009)
About 2,600 (16%) of roughly 16,000 compounds were called active. Another 20% or so got no clear call; they are omitted. A selection follows. Unmarked numbers belong to inactive results. The call rests on the fitted dose curve; in most records, active means well fitted curve in the direction sought with a large enough effect; inconclusive means small, poorly fitted or top-dose-only effect, or effect the other way; inactive means no such curve, though single readings can be large or run the other way.

biological target: Cytochrome P450 2D6 (Homo sapiens) (UniProt P10635); assay: Cytochrome panel assay with activity outcomes; settings: recombinant CYP, pro-luciferin dealkylation, luminescence, p450-cyp2d6; series mostly up to 57.1 µM; activity, negative = inhibition: at the top concentration
On the % scale 0 is the no-effect control and ±100 the full control effect.

Chain of Cytochrome P450 2D6 (Homo sapiens) (P10635 whole entry, looked up): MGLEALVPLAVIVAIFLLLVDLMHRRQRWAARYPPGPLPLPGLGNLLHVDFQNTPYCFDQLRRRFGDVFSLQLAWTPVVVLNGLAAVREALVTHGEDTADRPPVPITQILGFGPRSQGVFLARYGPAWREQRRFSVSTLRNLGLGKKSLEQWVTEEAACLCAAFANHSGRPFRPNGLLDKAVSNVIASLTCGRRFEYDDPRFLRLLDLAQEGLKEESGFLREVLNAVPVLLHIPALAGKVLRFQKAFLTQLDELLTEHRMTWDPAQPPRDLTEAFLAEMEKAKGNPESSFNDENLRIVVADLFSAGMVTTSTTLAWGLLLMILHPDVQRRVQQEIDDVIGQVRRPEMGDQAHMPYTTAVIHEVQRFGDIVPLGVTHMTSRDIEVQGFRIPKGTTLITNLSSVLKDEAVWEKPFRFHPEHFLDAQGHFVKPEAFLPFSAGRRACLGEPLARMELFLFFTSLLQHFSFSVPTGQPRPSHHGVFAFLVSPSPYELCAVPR

| SMILES | activity, negative = inhibition | AC50 |
| --- | --- | --- |
| COc1cc(CNCc2cccs2)ccc1OCC(N)=O |  | 2 µM (active) |
| C=C[C@@]1(C)CC(=O)[C@@]2(O)[C@@]3(C)[C@@H](O)CCC(C)(C)[C@@H]3[C@H](O)[C@H](OC(C)=O)[C@@]2(C)O1 |  | inactive |
| CN[C@@H]1NC(=O)c2ccccc2N1Cc1ccc(F)cc1 | 10.6% [at 11.4 µM] |  |
| COc1nc(OCCNC(C)=O)nc(N(C)C)n1 | 6.28% |  |
| CCOCCCN1CC(C(=O)NCCc2ccc(C)cc2)CC1=O (stereo not given) |  | 3.55 µM (active) |
| COc1cc(/C=C(/C#N)c2nc3ccccc3[nH]2)ccc1OCC(=O)Nc1ccccc1C | -16.6% |  |
| CC(Oc1ccc(O)cc1)(P(=O)(O)O)P(=O)(O)O | 13.1% |  |
| c1ccc2sc(NC3=NCN(C4CCCCCC4)CN3)nc2c1 |  | 1 µM (active) |
| COC(=O)c1nn(-c2ccccc2)c(=O)cc1Oc1ccccc1 | -9.53% |  |
| O=C(O)c1ccccc1C(=O)NNc1ccc(Cl)cc1 | 11.1% |  |
| OC[C@@H](O)CNc1ncnc2ccccc12 | 3.48% [at 11.4 µM] |  |
| CCN(CC)c1ccc2c(Cl)cc(=O)oc2c1 |  | 12.6 µM (active) |
| CC(C)CN1CC2(CCN(C(=O)c3cccc(F)c3)CC2)C1 | 7.2% |  |
| C=CCNC(=O)/C(=C\c1ccc2c(c1)OCO2)NC(=O)c1ccc(Br)cc1 |  | 25.1 µM (active) |
| C[C@H]1C2=C3C(CC[C@H]4C(OCc5ccc(F)cc5C(F)(F)F)OC[C@](C)([C@@H]34)N(C(=O)OC(C)(C)C)C2)C(CO)C1CO (stereo not given in full) | -7.43% |  |
| O=C(CSc1nc2ccccc2s1)N1c2ccccc2Sc2ccccc21 | 3.68% |  |
| CN(C)Cc1ccccc1-c1cc(Nc2ccccc2)ncn1 |  | 12.6 µM (active) |
| CCCCC(C=O)NC(=O)C(CC(C)C)NC(=O)OCc1ccccc1 (stereo not given) | -8.92% |  |
| CC(C)(C)C(=O)NC(=S)NCCc1ccccc1 | -7.67% |  |
| C=CCSc1nc(NC)c2sccc2n1 | -15.6% |  |
| O=C(CSc1nc2ccccc2c(=O)n1NC(=O)c1ccccc1)c1ccc(Cl)cc1 | 1.17% |  |
| O=C(CNC1CCCCCC1)Nc1ccccc1N1CCCCC1 |  | 1.41 µM (active) |
| O=C(NC[C@@H](O)CO)c1c(I)c(C(=O)NC[C@@H](O)CO)c(I)c(N(CCO)C(=O)CO)c1I | 6.36% [at 25.6 µM] |  |
| Cc1cc(NC(=S)NC(=O)CC(C)C)ccc1Br | -0.0883% |  |
| CCc1ccc2[nH]c(O)c(N=Nc3nc(-c4ccccc4)cs3)c2c1 | -11.2% |  |

| SMILES | activity, negative = inhibition | AC50 |
| --- | --- | --- |
| O=C(c1cnccn1)N1CCC2(CC1)CCN(c1ncccn1)CC2 | -11.6% |  |
| Cc1ncc(COP(=O)(O)O)c(C)c1O | 11.2% [at 11.4 µM] |  |
| CCOC(=O)N/N=C1/C[C@@H](O)[C@@H](O)[C@@H]2[C@@H]3C(=O)N(Cc4ccc5c(c4)OCO5)C(=O)[C@H]3CC[C@H]12 | -9.22% [at 11.4 µM] |  |
| COc1cccc(-c2nccc(NCc3cccc(C)c3)n2)c1 |  | 10 µM (active) |
| CN1CCCCC1=NCCCn1cnc2c1c(=O)n(C)c(=O)n2C | 5.89% |  |
| C/C(CCC(=O)OC[C@@H]1O[C@H](C#Cc2ccccc2)C=C[C@@H]1Oc1ccc(C)cc1)=N/OC[C@@H](O)[C@H]1O[C@H]2OC(C)(C)O[C@H]2[C@@H]1O | 14.6% [at 11.4 µM] |  |
| Cc1ccc(OCC(=O)NNC(=O)C2CCN(c3ncccn3)CC2)cc1 | -28% |  |
| O=C1CC(c2ccc3c(c2)OCO3)CN1 (stereo not given) | -9.95% |  |
| COCCCN=CC1=C(O)CC(C)(C)CC1=O | 2.61% |  |
| Cc1cnc(CNc2ncncc2-c2cccc(C#N)c2)cn1 | -10.4% |  |
| Cc1cc2c(nc1C)CCCN2C[C@@H](O)CN1CCN(C)CC1 | -5.57% [at 11.4 µM] |  |
| O=C(O)c1ccccc1C(=O)NNc1ccc(F)cc1 | 8.55% |  |
| CC(C)Cc1nc(N2CCN(C(=O)c3ccccc3)CC2)c(C#N)c2c1CCC2 | -29.2% |  |
| CC(C)On1c(SC(C)C)nc2ccccc2c1=O | 5.46% |  |
| CN(C1CCCCC1)S(=O)(=O)c1ccc(NC(=S)NC(=O)c2cccs2)cc1 | -11.5% |  |
| CC(=O)N(/N=C1\Sc2ccccc2C1=O)c1ccccc1 | -8.57% |  |
| O=C(Nc1ncc(Cc2cccc(Cl)c2)s1)C1=NCCN1 | -16.7% |  |
| COc1cc(-c2nnc(-c3ccc(N4CCOCC4)cc3)o2)cc(OC)c1OC | -3.51% |  |
| O=S(=O)(c1ccccc1)N1CCC2(CC1)CN(C(c1ccccc1)c1ccccc1)C2 |  | 2.51 µM (active) |
| Cn1c(=O)c(-c2cccc(C#N)c2)nc2cnc(Oc3ccccc3)nc21 | -1.53% |  |
| CCn1c(=O)c2c(nc3n2CCS3)n(C)c1=O | 4.82% |  |
| O=C(N/N=C\c1cn(-c2ccccc2)nc1-c1ccccc1)c1ccc2c(c1)OCO2 | -17.7% |  |
| CC(=O)/C=C/c1ccc2ccccc2n1 | -25.2% |  |
| CC(C)NC(=O)CC(=O)N/N=C/c1ccc(Br)cc1 | -10.9% |  |
| COc1ccc(Nc2ncc3nc(-c4cccs4)c(=O)n(Cc4cccc(OC)c4)c3n2)cc1 | 4.4% |  |

| SMILES | activity, negative = inhibition | AC50 |
| --- | --- | --- |
| CSCCC(NC=C1C(=O)OC(C)(C)OC1=O)C(=O)O (stereo not given) | -5.1% |  |
| Fc1ccc(Cn2c(SCc3ccc(F)c(C(F)(F)F)c3)nnc2C(F)(F)F)cc1 |  | 15.8 µM (active) |
| COC(=O)\C(C(C)=O)=C(/C=C/C=C/C=C/N(C)C)N(C)C | -21.3% |  |
| CSc1ccc(NC(=O)NCCCN2CCN(c3ccccc3F)CC2)cc1 |  | 3.55 µM (active) |
| Cn1cccc1C(=O)N1CCC2(CC1)CCN(c1cccc(-c3ccccc3)c1)CC2 | -1.91% |  |
| O=C(/C=C\c1ccc2c(c1)OCO2)c1ccc(F)cc1 |  | 2 µM (active) |
| CN(Cc1cc(Cl)cc(Cl)c1O)Cc1c(O)ccc2ccccc12 |  | 1.26 µM (active) |
| O=C(OCc1ccccc1)/C(=C/c1ccc(Cl)cc1)NC(=O)c1ccccc1Cl | 3.78% |  |
| CC(C)OC(=O)/C(=C\c1ccc2c(c1)c1ccccc1n2C)NC(=O)c1ccccc1 | 13.2% |  |
| O=C1c2cccc([N+](=O)[O-])c2C(=O)N1c1ncn[nH]1 | 10.8% [at 11.4 µM] |  |
| CCSc1ncnc2c1sc1nc(-c3ccco3)c3c(c12)CC(C)(C)OC3 | -3.51% |  |
| COc1ccc(C2CC(=O)c3cnc(Nc4cc(C)cc(C)c4)nc3C2)cc1 (stereo not given) | -11.6% |  |
| O=C1N=C(N2CCOCC2)S/C1=C/c1cccs1 |  | inactive |
| COc1ccc(-c2cc(C(F)(F)F)n3nc(C(=O)N4CCCCC4)cc3n2)cc1 | -17.1% |  |
| CN1CCN(c2ccnc(-c3cccc(NS(C)(=O)=O)c3)n2)CC1 | -0.74% |  |
| O=C(CN(Cc1ccco1)C(=O)c1cccc(Cl)c1)Nc1c(Cl)cc(Cl)cc1Cl |  | 7.08 µM (active) |
| C[C@@H](C(=O)Nc1ccc2ccccc2c1)[C@@H]1C[C@@]1(C)[C@@H](NC(=O)c1ccncc1Cl)c1ccccc1 |  | 12.6 µM (active) |
| COC(=O)[C@@]1(Cc2ccc(F)cc2)[C@H]2c3cc(C(=O)N4CCCC4)n(Cc4c(CO)[nH]cc(C)c4=O)c3C[C@H]2CN1C(=O)c1ccccc1 |  | 12.6 µM (active) |
| C=CC[C@@H]1C=C[C@@H](O/N=C\C[C@@H]2C=C[C@H](OC(C)=O)[C@H](COC(C)=O)O2)[C@@H](CO)O1 | -12% [at 11.4 µM] |  |
| CCN1CCCC1CNC(=O)C(=O)Nc1ccc(OC)cc1 (stereo not given) | -29.4% |  |
| CCCCCN=c1ccn(Cc2ccccc2)c2ccccc12 |  | 10 µM (active) |
| COc1ccc(/C=N/NC(N)=S)cc1OC(=O)c1cccc2ccccc12 | 14.2% |  |
| COC(=O)CCCC(=O)O | 8.35% [at 11.4 µM] |  |
| O=C(NNC(=O)c1ccccc1-n1cccc1)c1ccccc1 | -24.4% |  |
| CCc1cccc(NC(=O)CN(C)S(=O)(=O)c2cnc[nH]2)c1 | -12.6% |  |

| SMILES | activity, negative = inhibition | AC50 |
| --- | --- | --- |
| COc1ccc(OC)c2c(=S)c3ccccc3[nH]c12 | 7.78% |  |
| COc1ccccc1CNC(=O)CSc1nc2nc(C)cc(C)n2n1 |  | 15.8 µM (active) |
| O=C(CCNS(=O)(=O)c1cccs1)N1CCc2ccccc2C1 |  | 12.6 µM (active) |
| COc1ccc(-c2cc(C(=O)Nc3cnn(Cc4ccccc4C)c3)no2)cc1OC | 0.139% |  |
| O=C(NC(=S)Nc1ccc(C(=O)N2CCOCC2)cc1)c1ccc([N+](=O)[O-])cc1 | 17.4% |  |
| O=C(Nc1ccc2oc(=O)c(C(=O)O)cc2c1)Oc1ccccc1 | -5.11% [at 11.4 µM] |  |
| O=C(O)c1ccccc1-c1ccccc1C(=O)Nc1ccc2c(c1)[nH]c(=O)c1ccccc12 | -5.23% [at 11.4 µM] |  |
| COc1nc(/C(N)=N/O)nc(N2CCCCC2)n1 | 0.0215% |  |
| CC(=C/c1ccccc1)/C=N/n1cnnc1 | -4.74% |  |
| Cc1ccc2c(c1)/C(=N/OC(=O)c1ccc(F)cc1)CCS2 | -8.38% |  |
| Cc1ccc(S(=O)(=O)N[C@H]2COC(=O)C/C=C\[C@H](C)[C@@H](NS(=O)(=O)c3ccc(C)cc3)COC(=O)C/C=C\[C@@H]2C)cc1 | 8.84% [at 11.4 µM] |  |
| Cc1nc(N2CCOCC2)nc(N2CCN(c3ccccc3)CC2)c1[N+](=O)[O-] | -19.2% |  |
| O=S(=O)(c1ccccc1)N1CCCC1c1nc2ccccc2s1 (stereo not given) | -27.6% |  |
| COc1ccc(COC(=O)N/N=C2/C[C@@H](O)[C@@H](O)[C@@H]3[C@@H]4C(=O)N([C@@H](C)c5ccccc5)C(=O)[C@H]4CC[C@@H]23)cc1 | -8.23% [at 11.4 µM] |  |
| Cc1ccc(S(=O)(=O)N/N=C/c2ccc(OC3CSC3)cc2)cc1 | 5.99% |  |
| N[C@@H](Cc1ccccc1)C(=O)O | 4.66% [at 11.4 µM] |  |
| N#CCCn1c(=O)c(CCc2ccccc2)nc2cnc(Oc3cccc(Cl)c3)nc21 | 1.73% |  |
| O=C1C2=CC[C@H]3C(=O)N(c4cccc(Oc5ccccc5)c4)C(=O)[C@@H]3[C@@H]2[C@H](O)[C@@H]2O[C@H]12 | 1.91% [at 11.4 µM] |  |
| Cc1ccccc1OCC(=O)NC(=S)Nc1ccc(Br)c(C)n1 | 5.94% |  |
| COc1ccccc1OCc1ccc(C(=O)N(C)C)o1 | -26.7% |  |
| CC(=O)NCCc1c(Cc2ccccc2)[nH]c2ccccc12 | -11.5% |  |
| CCOC(=O)CCN1C(=O)[C@H]2[C@H]3[C@H](O)[C@H](O)C/C(=N/O[C@@H]4O[C@@H](COC(C)=O)[C@@H](OC(C)=O)[C@@H](OC(C)=O)[C@H]4OC(C)=O)[C@H]3CC[C@@H]2C1=O |  | 3.16 µM (active) |
| CC(=O)N1CCC2(CC1)CN(C(c1ccccc1)c1ccccc1)C2 | 13.1% |  |
| O=C(c1cc(C(F)(F)F)cc(C(F)(F)F)c1)N1CCC2(CC1)CN(c1ccccc1)C2 | 8.07% |  |
| Cc1noc(COc2ccc(OCc3nc(C)no3)cc2)n1 | -22.9% |  |
